Data published in PubChem BioAssay (NCATS).
Results filed as inconclusive are left out. Activity calls are given as the source filed them. Unless noted, the call rests on the fitted dose curve; in most records, active means well fitted curve in the direction sought with a large enough effect; inconclusive means small, poorly fitted or top-dose-only effect, or another doubt; inactive means no such curve, though single readings can be large; an effect the other way counts as inactive or inconclusive.

What was measured:
[1] = target: Lysosomal acid glucosylceramidase (Homo sapiens) (UniProt P04062); experiment: Glucocerebrosidase-p2 (AID 348; in the data active means potency below about 10 µM; further: potency means the concentration at half of the fitted maximal effect); details: purified GBA, blue fluorogenic substrate, 40 min
Outline: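 Compounds titrated from 0.6 nM upwards against 0.2 nM enzyme in pH 5.9 citric acid/KH2PO4, taurocholate, tween-20; blue fluorogenic substrate 80 uM, 40 min room temperature, stopped and read Ex 365/Em 440 for AC50.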

[2] = AP1 Signaling Pathway (AID 357; active means well fitted curve in either direction with a large enough effect, not every such curve was filed as active;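 further: ME-180 reporter cells stimulated with EGF at its EC50 level; on the % scale 0 is the no-effect control and ±100 the full control effect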); details: ME-180 AP-1-bla reporter, EGF-induced, beta-lactamase ratio, 5 h; at 7.69 µM (top of the series) unless noted
Outline: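 Beta-lactamase reporter under AP-1 response element, ME-180 background. Stimulus: EC50 EGF. Compound exposure 5 h, 37 °C. Detection: CCF4, 2.5 h RT, 460/530 nm. Values: AC50 from titration.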

[3] = target: Cytochrome P450 1A2 (Homo sapiens) (UniProt P05177); experiment: p450-cyp1a2 (AID 410; calls by dose curve; further: potency means the concentration at half of the fitted maximal effect)
Outline: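 Inhibition was calculated relative to 57 uM furafylline (full inhibition). The reaction used human CYP1A2 at 20nM with Luciferin-ME at its Km, 100uM, driven by an NADPH-regenerating system for 60 min at room temperature.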

[4] = NFAT Signaling Pathway (AID 444; active means well fitted curve in either direction with a large enough effect, not every such curve was filed as active;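 further: carbachol stimulus at about its EC50 of 1 µM final; on the % scale 0 is the no-effect control and ±100 the full control effect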); details: Jurkat NFAT-bla M1, carbachol, beta-lactamase ratio, 5 h; at 7.69 µM (top of the series) unless noted
Outline: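 Jurkat cells carrying an NFAT-driven β-lactamase reporter and co-transfected muscarinic M1 receptor were treated with compound plus carbachol (1 uM final, an EC50 level) for 5 h at 37 °C. CCF4 loading followed for 1 h at RT; 460/530 nm ratio gave %activity.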

[5] = Stat Signaling Pathway (AID 446; active means well fitted curve in either direction with a large enough effect, not every such curve was filed as active;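 further: ME-180 cervical cancer cells given 40 pM IL-6 alongside compound; SIE-controlled beta-lactamase reporter measured as 460/530 nm FRET emission ratio; on the % scale 0 is the no-effect control and ±100 the full control effect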)
Outline: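 ME-180 cells carrying a SIE-driven beta-lactamase reporter are stimulated with 40 pM IL-6 for 5 h at 37C in the presence of compound. The 460/530 nm FRET substrate ratio is read after 2.5 h at RT. Data are normalised to 300 pM IL-6 and to 125 nM JAK inhibitor controls.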

[6] = target: Glucocorticoid receptor (Homo sapiens) (UniProt P04150); experiment: GR-GFP Redistribution (AID 450;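 active means compounds whose dose series gives a full or clear partial fitted curve of increased nuclear translocation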; further: potency means the concentration at half of the fitted maximal effect); details: U2OS GR-GFP nuclear translocation, laser cytometry, 2 h
Chain of Glucocorticoid receptor (Homo sapiens) (P04150 whole entry, looked up, the tested form may be a part): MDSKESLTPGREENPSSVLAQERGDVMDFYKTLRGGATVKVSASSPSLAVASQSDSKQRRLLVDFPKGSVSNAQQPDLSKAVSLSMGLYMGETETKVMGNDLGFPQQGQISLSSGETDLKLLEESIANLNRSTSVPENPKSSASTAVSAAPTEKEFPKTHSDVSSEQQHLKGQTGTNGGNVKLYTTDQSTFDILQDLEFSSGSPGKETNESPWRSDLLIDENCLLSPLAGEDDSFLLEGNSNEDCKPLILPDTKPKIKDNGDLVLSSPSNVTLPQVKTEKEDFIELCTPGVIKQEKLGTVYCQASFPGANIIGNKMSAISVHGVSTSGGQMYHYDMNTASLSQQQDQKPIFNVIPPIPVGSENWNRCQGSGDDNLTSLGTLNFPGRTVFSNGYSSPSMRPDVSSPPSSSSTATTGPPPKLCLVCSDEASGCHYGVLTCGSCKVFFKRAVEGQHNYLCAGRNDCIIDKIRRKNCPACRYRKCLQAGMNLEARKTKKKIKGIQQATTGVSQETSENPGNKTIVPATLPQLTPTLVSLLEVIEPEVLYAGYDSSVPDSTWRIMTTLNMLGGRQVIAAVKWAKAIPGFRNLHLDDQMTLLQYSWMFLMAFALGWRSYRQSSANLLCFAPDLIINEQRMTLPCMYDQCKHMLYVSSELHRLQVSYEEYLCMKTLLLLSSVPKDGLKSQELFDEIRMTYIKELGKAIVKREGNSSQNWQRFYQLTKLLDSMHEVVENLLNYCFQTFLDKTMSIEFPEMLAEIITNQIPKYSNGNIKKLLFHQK

[7] = target: Glucocorticoid receptor (Homo sapiens) (UniProt P04150); experiment: GR-EFC Redistribution (AID 451; calls by dose curve; further: potency means the concentration at half of the fitted maximal effect); details: CHO-K1 GR-EFC translocation, beta-gal luminescence, 2 h
Outline: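 CHO-K1 cells stably expressing nuclear-localized β-gal enzyme acceptor and GR fused C-terminally to the enzyme donor fragment; ligand-driven nuclear translocation restores β-gal by complementation. Compounds titrated up to 46 uM final, 2 h at 37 °C; luminescence read.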

[8] = target: Mitogen-activated protein kinase 10 (Mus musculus) (UniProt Q61831); experiment: JNK3 AlphaScreen Assay (AID 530; active means well fitted curve in either direction with a large enough effect, not every such curve was filed as active;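 further: kinase came from lysate of stimulated human HepG2 cells; signal reports phosphorylation of biotinylated GST-cJun 1-79 at Ser73 with 10 µM ATP; on the % scale 0 is the no-effect control and ±100 the full control effect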)
Outline: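 JNK3 came from HepG2 lysates pre-activated with IL-1beta and TNF-alpha and phosphorylated biotinylated GST-cJun (1-79) at 10 uM ATP, pH 7.6, room temperature. Compounds were titrated. AlphaScreen signal used anti-phospho-cJun (Ser73) antibody.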

[9] = target: 3',5'-cyclic-AMP phosphodiesterase 4B (Homo sapiens) (UniProt Q07343); experiment: qHTS Assay for Inhibitors of PDE-IV (AID 607; active means well fitted activation curve with a large enough effect in the main read-out, with a control signal flat, not every such curve was filed as active; further: % of control where 0% means no effect)
Chain of 3',5'-cyclic-AMP phosphodiesterase 4B (Homo sapiens) (Q07343 whole entry, looked up): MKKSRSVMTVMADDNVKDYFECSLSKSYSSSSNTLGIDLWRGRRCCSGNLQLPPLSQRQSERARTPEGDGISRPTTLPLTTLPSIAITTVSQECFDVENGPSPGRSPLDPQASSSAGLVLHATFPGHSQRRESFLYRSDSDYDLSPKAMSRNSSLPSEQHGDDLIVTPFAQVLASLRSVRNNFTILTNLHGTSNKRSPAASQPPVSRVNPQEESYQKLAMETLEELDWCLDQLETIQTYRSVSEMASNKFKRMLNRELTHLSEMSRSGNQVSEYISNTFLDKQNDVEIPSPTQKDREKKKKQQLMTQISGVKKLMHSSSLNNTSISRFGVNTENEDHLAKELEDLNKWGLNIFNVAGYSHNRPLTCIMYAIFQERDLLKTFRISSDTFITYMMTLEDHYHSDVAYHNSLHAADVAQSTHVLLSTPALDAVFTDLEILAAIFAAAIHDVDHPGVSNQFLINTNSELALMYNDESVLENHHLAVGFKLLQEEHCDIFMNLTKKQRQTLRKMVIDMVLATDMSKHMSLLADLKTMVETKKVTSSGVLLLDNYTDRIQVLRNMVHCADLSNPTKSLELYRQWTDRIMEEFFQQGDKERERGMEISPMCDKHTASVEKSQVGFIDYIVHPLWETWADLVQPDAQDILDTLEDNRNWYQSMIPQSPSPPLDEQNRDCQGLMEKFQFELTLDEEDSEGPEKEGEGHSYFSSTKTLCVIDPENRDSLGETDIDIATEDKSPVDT
Outline: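 HEK293 ACTOne cells with CNG channel (1000/well), endogenous PDE4; membrane potential dye, compounds up to 22.9 uM final. Fluorescence Ex 535/Em 590; RO 20-1724 (100 uM final) as reference.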

[10] = target: Cytochrome P450 2C9 (Homo sapiens) (UniProt P11712); experiment: qHTS Assay for Inhibitors and Substrates of Cytochrome P450 2C9 (AID 883); further: potency means the concentration at half of the fitted maximal effect; nearly all actives have a fitted effect of over 60% in size
Outline: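 Human CYP2C9 (10nM) hydroxylated Luciferin-H (100uM, at its KM) to luciferin in 25mM KPO4. Compound was preincubated 10 min at 37C, then NADPH regeneration started a 60 min reaction at 37C. Luminescence was read after detection reagent, normalized to 57uM sulphaphenazole.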

[11] = target: Cytochrome P450 3A4 (Homo sapiens) (UniProt P08684); experiment: qHTS Assay for Inhibitors and Substrates of Cytochrome P450 3A4 (AID 884); further: potency means the concentration at half of the fitted maximal effect; nearly all actives have a fitted effect of over 50% in size
Chain of Cytochrome P450 3A4 (Homo sapiens) (P08684 whole entry, looked up): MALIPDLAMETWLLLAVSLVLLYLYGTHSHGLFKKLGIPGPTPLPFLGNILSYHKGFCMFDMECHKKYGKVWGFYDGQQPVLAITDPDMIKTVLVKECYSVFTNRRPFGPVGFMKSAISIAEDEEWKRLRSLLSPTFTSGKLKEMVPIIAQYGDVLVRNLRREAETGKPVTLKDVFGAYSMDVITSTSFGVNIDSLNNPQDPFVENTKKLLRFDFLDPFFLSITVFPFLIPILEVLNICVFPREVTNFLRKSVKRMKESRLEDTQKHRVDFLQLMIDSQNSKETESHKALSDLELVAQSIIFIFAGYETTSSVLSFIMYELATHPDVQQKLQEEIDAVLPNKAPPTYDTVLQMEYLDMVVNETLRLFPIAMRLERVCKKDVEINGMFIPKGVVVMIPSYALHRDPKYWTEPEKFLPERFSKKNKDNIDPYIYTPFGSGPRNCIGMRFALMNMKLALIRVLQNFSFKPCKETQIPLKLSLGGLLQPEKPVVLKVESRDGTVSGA
Outline: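 20 nM human CYP3A4 with 25 uM Luciferin-PPXE (at KM) in 200 mM KPO4, preincubated 10 min with compound; NADPH regeneration started a 60 min RT reaction. Luciferin detected by luminescence, normalized to 57 uM ketoconazole as full inhibition.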

[12] = target: Cytochrome P450 3A4 (Homo sapiens) (UniProt P08684); experiment: qHTS Assay for Activators of Cytochrome P450 3A4 (AID 885); further: nearly all actives have a fitted effect of over 65% in size
Outline: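 Human CYP3A4 (20 nM) with Luciferin-PPXE at 25 uM (its KM) in 200 mM KPO4; 10 min compound preincubation, then NADPH regeneration and 60 min reaction at RT. Luciferin read by luminescence; normalized to 57 uM ketoconazole full inhibition.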

[13] = target: Cytochrome P450 2D6 (Homo sapiens) (UniProt P10635); experiment: qHTS Assay for Inhibitors and Substrates of Cytochrome P450 2D6 (AID 891); further: potency means the concentration at half of the fitted maximal effect; nearly all actives have a fitted effect of over 60% in size
Outline: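 Human CYP2D6 (5 nM) with 30 uM Luciferin-ME EGE (at Km) in 100 mM KPO4, compound preincubated 10 min, then NADPH regeneration system for 60 min at room temperature. Luciferin read by luminescence; normalized to 1.43 uM quinidine.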

[14] = target: Cytochrome P450 2C19 (Homo sapiens) (UniProt P33261); experiment: qHTS Assay for Inhibitors and Substrates of Cytochrome P450 2C19 (AID 899); further: potency means the concentration at half of the fitted maximal effect; nearly all actives have a fitted effect of over 60% in size
Outline: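 Human CYP2C19 (5nM) with Luciferin-H EGE at 10uM (its KM) in 50mM KPO4 was preincubated with compound for 10 min at 37C. NADPH regeneration started a 60 min 37C reaction. Luciferin was read by luminescence, normalized to 57uM ketoconazole.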

[15] = target: Dual specificity protein kinase CLK4 (Homo sapiens) (UniProt Q9HAZ1); experiment: qHTS Assay for Inhibitors of CDC-like Kinase 4 (Kinase-Glo Assay) (AID 1770); further: potency means the concentration at half of the fitted maximal effect; nearly all actives have a fitted effect of over 65% in size
Chain of Dual specificity protein kinase CLK4 (Homo sapiens) (Q9HAZ1 whole entry, looked up): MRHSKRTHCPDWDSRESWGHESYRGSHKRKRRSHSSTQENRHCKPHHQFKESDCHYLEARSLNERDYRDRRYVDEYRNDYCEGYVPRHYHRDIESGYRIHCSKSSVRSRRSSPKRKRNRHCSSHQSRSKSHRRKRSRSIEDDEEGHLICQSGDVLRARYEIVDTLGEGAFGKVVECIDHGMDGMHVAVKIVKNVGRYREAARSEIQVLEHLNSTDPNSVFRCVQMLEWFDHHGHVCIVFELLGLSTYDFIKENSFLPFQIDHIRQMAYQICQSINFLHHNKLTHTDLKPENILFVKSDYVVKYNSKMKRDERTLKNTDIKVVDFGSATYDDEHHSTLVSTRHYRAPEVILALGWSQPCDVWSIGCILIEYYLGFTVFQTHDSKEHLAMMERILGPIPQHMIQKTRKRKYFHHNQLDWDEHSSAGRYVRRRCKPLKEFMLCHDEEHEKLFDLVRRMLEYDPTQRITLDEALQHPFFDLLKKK
Outline: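 Inhibition was judged from remaining ATP, measured by Ultra-Glo luciferase bioluminescence after Clk4 (25 nM) had acted on RS peptide at 1 uM ATP for 4.5 hours, room temperature.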

[16] = target: Dual specificity protein kinase CLK4 (Homo sapiens) (UniProt Q9HAZ1); experiment: qHTS Assay for Inhibitors of CDC-like Kinase 4 (ADP-Glo Assay) (AID 1771); further: potency means the concentration at half of the fitted maximal effect; nearly all actives have a fitted effect of over 70% in size
Outline: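 Kinase reaction: Clk4 at 25 nM, RS repeat peptide substrate at 100 uM, ATP at 1 uM, 1 hr, room temperature. Product ADP detected as luciferase signal via ADP-Glo.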

[17] = target: Dual specificity protein kinase CLK4 (Homo sapiens) (UniProt Q9HAZ1); experiment: qHTS Assay for Inhibitors of CDC-like Kinase 4 (ADP-FP Assay) (AID 1795); further: potency means the concentration at half of the fitted maximal effect; nearly all actives have a fitted effect of over 60% in size
Outline: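 Inhibition of ADP formation by 6.25 nM Clk4 is measured using 1 uM ATP and 100 uM RS repeat peptide over one hour. Produced ADP displaces a fluorescent tracer from antibody, lowering polarization.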

[18] = target: Ubiquitin carboxyl-terminal hydrolase 1 (Homo sapiens) (UniProt O94782); experiment: Inhibitors of USP1/UAF1: Pilot qHTS (AID 504865);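 further: rhodamine fluorescence freed from ubiquitin-rhodamine substrate followed over time; top concentration of the series differs between compounds; on the % scale 0 is the no-effect control and ±100 the full control effect; nearly all actives have a fitted effect of over 35% in size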
Outline: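 Kinetic fluorescence assay: 1nM USP1/UAF1, 15 min compound preincubation, then 150nM Ub-Rho; 480/540 nm.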

[19] = target: Rap guanine nucleotide exchange factor 3 (Homo sapiens) (UniProt O95398); experiment: Confirmatory qHTS for antagonist of cAMP-regulated guanine nucleotide exchange factor 3 (EPAC1) (AID 1645880); details: EPAC1 Rap1B-BODIPY-GDP exchange, fluorescence; activity, negative = inhibition: at 115 µM (top of the series); further: nearly all actives have a fitted effect of over 55% in size; further: potency means the concentration at half of the fitted maximal effect;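 on activity, negative = inhibition: plate controls were DMSO only for no effect and full effect of the ATA control for full effect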
Chain of Rap guanine nucleotide exchange factor 3 (Homo sapiens) (O95398 whole entry, looked up): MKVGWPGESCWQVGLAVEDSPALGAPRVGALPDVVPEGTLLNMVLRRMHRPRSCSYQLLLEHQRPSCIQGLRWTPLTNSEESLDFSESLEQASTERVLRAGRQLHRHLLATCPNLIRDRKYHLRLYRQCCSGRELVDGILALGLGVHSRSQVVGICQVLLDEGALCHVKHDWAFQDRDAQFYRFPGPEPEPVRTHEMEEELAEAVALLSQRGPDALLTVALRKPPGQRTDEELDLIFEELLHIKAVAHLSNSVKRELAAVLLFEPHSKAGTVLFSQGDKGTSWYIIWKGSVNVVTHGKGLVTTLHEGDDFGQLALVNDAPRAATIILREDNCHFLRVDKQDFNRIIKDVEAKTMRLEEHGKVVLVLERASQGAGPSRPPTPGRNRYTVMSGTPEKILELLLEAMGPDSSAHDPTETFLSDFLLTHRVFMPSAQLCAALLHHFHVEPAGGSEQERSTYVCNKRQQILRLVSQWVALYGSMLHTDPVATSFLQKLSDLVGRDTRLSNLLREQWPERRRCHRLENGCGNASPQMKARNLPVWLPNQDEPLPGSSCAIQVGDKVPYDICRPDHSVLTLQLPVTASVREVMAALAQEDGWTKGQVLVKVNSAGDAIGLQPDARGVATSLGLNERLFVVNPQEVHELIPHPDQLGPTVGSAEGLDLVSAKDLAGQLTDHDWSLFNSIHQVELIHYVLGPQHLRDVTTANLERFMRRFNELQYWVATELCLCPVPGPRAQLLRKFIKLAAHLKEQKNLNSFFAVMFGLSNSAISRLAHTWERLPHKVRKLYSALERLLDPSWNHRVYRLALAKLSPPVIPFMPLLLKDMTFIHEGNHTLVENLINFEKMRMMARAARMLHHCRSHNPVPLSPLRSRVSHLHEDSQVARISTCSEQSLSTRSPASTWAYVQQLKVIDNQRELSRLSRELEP
Outline: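 Nucleotide exchange uses 100 nM EPAC1, 250 nM RAP1B-BODIPY-GDP and 50 uM GDP, with compounds in a concentration-titration series. After 5 min at room temperature, fluorescence (480 nm ex/540 nm em) is read every 5 min for 30 min. Data are normalized to control ATA and DMSO.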

[20] = target: Rap guanine nucleotide exchange factor 3 (Homo sapiens) (UniProt O95398); experiment: Confirmatory qHTS for agonist of cAMP-regulated guanine nucleotide exchange factor 3 (EPAC1) (AID 1645881);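 further: EPAC1 catalysed release of BODIPY-GDP from Rap1B seen as fluorescence loss; 100% = effect of cAMP agonist control; nearly all actives have a fitted effect of over 75% in size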
[21] = target: Rap guanine nucleotide exchange factor 4 (Homo sapiens) (UniProt Q8WZA2); experiment: Confirmatory qHTS for antagonist of cAMP-regulated guanine nucleotide exchange factor 4 (EPAC2) (AID 1645885); further: nearly all actives have a fitted effect of over 25% in size
Chain of Rap guanine nucleotide exchange factor 4 (Homo sapiens) (Q8WZA2 whole entry, looked up): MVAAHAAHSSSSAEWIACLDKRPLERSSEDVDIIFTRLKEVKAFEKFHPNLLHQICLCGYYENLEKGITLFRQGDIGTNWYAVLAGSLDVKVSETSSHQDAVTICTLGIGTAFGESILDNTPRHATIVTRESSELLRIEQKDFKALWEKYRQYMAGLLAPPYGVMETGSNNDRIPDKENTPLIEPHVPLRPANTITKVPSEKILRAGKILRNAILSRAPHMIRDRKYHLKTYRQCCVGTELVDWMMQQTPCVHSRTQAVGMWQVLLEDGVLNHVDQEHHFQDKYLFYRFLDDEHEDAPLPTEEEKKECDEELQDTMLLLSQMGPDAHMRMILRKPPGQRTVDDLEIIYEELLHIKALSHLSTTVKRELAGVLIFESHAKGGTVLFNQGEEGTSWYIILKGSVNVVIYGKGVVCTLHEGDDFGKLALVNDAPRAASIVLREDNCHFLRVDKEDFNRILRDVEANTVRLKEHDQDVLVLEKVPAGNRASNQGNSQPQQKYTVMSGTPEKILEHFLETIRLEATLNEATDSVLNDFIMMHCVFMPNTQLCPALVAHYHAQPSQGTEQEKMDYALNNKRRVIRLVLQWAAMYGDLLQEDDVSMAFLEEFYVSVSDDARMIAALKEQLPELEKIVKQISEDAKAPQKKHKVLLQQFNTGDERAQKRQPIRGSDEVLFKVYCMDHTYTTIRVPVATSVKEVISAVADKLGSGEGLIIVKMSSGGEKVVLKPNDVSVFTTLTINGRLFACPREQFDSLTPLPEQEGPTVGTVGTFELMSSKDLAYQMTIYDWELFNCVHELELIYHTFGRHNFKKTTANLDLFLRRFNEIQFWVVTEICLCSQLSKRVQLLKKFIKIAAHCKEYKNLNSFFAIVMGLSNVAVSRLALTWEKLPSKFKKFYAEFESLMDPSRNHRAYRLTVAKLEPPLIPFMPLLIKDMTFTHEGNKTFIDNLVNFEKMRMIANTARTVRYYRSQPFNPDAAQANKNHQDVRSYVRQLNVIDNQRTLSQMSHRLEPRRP

[22] = target: Rap guanine nucleotide exchange factor 3 (Homo sapiens) (UniProt O95398); experiment: Counterscreen qHTS for antagonist of cAMP-regulated guanine nucleotide exchange factor 3 (EPAC1) (AID 1645888);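 further: fluorescence loss as bound BODIPY-GDP is released from Rap1B; % of control where 0% means no effect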
Outline: (§1)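 Measured: fluorescence of BODIPY-GDP bound to Rap1B, which falls as exchange proceeds. Conditions include 50 uM competing GDP, 5 and 30 min reads, and a later cAMP challenge for antagonist detection.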

[23] = target: Tumor susceptibility gene 101 protein (Homo sapiens) (UniProt Q99816); experiment: qHTS Assay for Iinhibitors of HIV-1 Budding by Blocking the Interaction of PTAP/TSG101: Hit Validation (AID 651600); further: nearly all actives have a fitted effect of over 70% in size; further: potency means the concentration at half of the fitted maximal effect
Chain of Tumor susceptibility gene 101 protein (Homo sapiens) (Q99816 whole entry, looked up, the tested form may be a part): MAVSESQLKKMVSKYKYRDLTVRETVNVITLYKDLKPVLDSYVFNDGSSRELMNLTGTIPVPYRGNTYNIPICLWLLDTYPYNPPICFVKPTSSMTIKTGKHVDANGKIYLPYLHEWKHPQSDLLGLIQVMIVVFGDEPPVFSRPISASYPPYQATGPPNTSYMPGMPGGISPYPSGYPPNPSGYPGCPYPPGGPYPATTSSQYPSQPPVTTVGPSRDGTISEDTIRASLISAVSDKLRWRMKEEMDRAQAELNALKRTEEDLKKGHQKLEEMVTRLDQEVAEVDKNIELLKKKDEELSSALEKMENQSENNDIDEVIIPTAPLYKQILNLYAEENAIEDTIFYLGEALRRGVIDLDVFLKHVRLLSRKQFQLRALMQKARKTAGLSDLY
Outline: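 Displacement of a FITC-labeled PTAP-motif peptide (50 nM) from the Tsg101 binding domain (10 uM) was monitored by fluorescence polarization after a 20 min room-temperature incubation.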

[24] = target: Rap guanine nucleotide exchange factor 3 (Homo sapiens) (UniProt O95398); experiment: Counterscreen qHTS for agonist of cAMP-regulated guanine nucleotide exchange factor 3 (EPAC1) (AID 1645889); further: nearly all actives have a fitted effect of over 40% in size; further: potency means the concentration at half of the fitted maximal effect; on activation: % of control where 0% means no effect
Outline: as §1

[25] = qHTS for Inhibitors of the vitamin D receptor (VDR): Hit Validation using a Texas Red Assay (AID 602201); further: potency means the concentration at half of the fitted maximal effect
Outline: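 Fluorescence polarization (Ex 595/Em 615 nm) of Texas Red (7 nM) with 1.5 uM VDR-LBD and LG19078 (final concentrations). Compounds were incubated for 2 hours at room temperature.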

COc1ccc2[nH]cc(CCNc3ncncc3-c3ccccc3Cl)c2c1
active: Potency [3] 0.631 µM | Potency [10] 0.199 µM | Potency [11] 0.398 µM | Potency [13] 0.631 µM | Potency [14] 0.0631 µM | Potency [15] 12.6 µM | Potency [16] 10 µM | Potency [17] 12.6 µM
inactive: Potency [1] > 11.4 µM | activity change, negative = inhibition [2] -12.3% | activity change, negative = inhibition [4] -11.6% | outcome [5] | Potency [6] > 46 µM | Potency [7] > 46 µM | Potency [8] | Potency [9] | outcome [12] | Potency [18] | Potency [19] | Potency [20] | Potency [21]

CCCCn1nnnc1C(c1cc2ccccc2o1)N1CCN(c2cc(C)nc3ccccc23)CC1 (stereo not given)
inactive: Potency [19] | Potency [20] | Potency [22]

COc1ccc(C2=CC3=C(Br)C(=O)C(C)(OC(=O)c4cccs4)C(=O)C3=CO2)cc1 (stereo not given)
active: Potency [19] 16.9 µM
inactive: Potency [20] | Potency [22]

COc1ccc2c(c1)CCc1c(C(=O)N3CCCc4ccccc43)noc1-2
inactive: Potency [19] | Potency [20] | Potency [22]

COc1ccc2ccccc2c1C(O)c1nccn1C (stereo not given)
active: Potency [23] 8.19 µM
inactive: Potency [19] | Potency [20] | Potency [21] | Potency [22]

CCCCn1nnnc1C(c1cc2ccccc2o1)N1CCCC1 (stereo not given)
inactive: Potency [19] | Potency [20] | Potency [22]

CCN(CC)c1ccc(/C=c2\sc3nc4ccccc4n3c2=O)c(O)c1
active: Potency [24] 56.2 µM
inactive: Potency [23] | Potency [19] | Potency [20] | Potency [21] | Potency [22]

O=C(COc1ccc(Br)cc1Cl)c1ccc[nH]1
inactive: Potency [19] | Potency [20] | Potency [22]

COc1ccccc1NC(=O)Cc1ccc(-c2ccccc2)cc1
inactive: Potency [19] | Potency [20] | Potency [21] | Potency [24]

COc1ccc2c(c1)CCc1c(C(=O)N(C)c3ccccc3)noc1-2
inactive: Potency [19] | Potency [20] | Potency [22]

COc1cc([N+](=O)[O-])ccc1-c1ccc(/C=C2\C(=O)ON=C2c2ccccc2)o1
active: Potency [25] 3.16 µM | Potency [19] 19 µM
inactive: Potency [20] | Potency [21] | Potency [22] | Potency [24]

COc1ccc(NC(=O)CSc2ccccc2)cc1S(=O)(=O)N1CCCCC1
inactive: Potency [19] | Potency [20] | Potency [22]

COc1ccc(Nc2cccc3ccccc23)cc1
inactive: Potency [19] | Potency [20] | Potency [22]

O=C1CSC(=Nc2ccccc2)N1Cc1ccccc1
inactive: Potency [19] | Potency [20] | Potency [22]

COc1cc(NC(C)=O)ccc1-c1cc2ccccc2oc1=O
inactive: Potency [19] | Potency [20] | Potency [22]

COC(=O)c1cn(S(=O)(=O)c2ccccc2)c2ccccc12
inactive: Potency [19] | Potency [20] | Potency [22]
